According to the supplement of paper PMC6992640:

System: HCI01 (cells of a triple-negative basal-like breast cancer xenograft)
Assay: cell viability of combination (% of vehicle); higher = less cytotoxic
Conditions: 1 µM; 72 h; partner dose: 10 nM
Procedure: (§1)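 PDX cells were treated for 72 h with each drug at 1 µM plus carfilzomib (10 nM; 100 nM for WHIM2). Luciferase viability is expressed as percent of vehicle.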

**Q.** For `COc1ccc(CN2CCN(C(c3ccc(F)cc3)c3ccc(F)cc3)CC2)c(OC)c1OC.Cl.Cl` [Lomerizine HCl] + CC(C)C[C@H](NC(=O)[C@H](CCc1ccccc1)NC(=O)CN1CCOCC1)C(=O)N[C@@H](Cc1ccccc1)C(=O)N[C@@H](CC(C)C)C(=O)[C@@]1(C)CO1 [Carfilzomib], which “cell viability of combination” value is on record?
**A.** 91.1

**Q.** For `COc1cc2nccc(Oc3ccc(NC(=O)Nc4cc(C)on4)c(Cl)c3)c2cc1OC` [Tivozanib (AV-951)] + CC(C)C[C@H](NC(=O)[C@H](CCc1ccccc1)NC(=O)CN1CCOCC1)C(=O)N[C@@H](Cc1ccccc1)C(=O)N[C@@H](CC(C)C)C(=O)[C@@]1(C)CO1 [Carfilzomib], which “cell viability of combination” value is on record?
**A.** 97.5

**Q.** With `C=C1C(=CC=C2CCCC3(C)C2CCC3C(C)CCCC(C)(C)O)CC(O)CC1O` (configuration not stated) [Calcitriol] + CC(C)C[C@H](NC(=O)[C@H](CCc1ccccc1)NC(=O)CN1CCOCC1)C(=O)N[C@@H](Cc1ccccc1)C(=O)N[C@@H](CC(C)C)C(=O)[C@@]1(C)CO1 [Carfilzomib] as the molecule, how does the “cell viability of combination” value read?
**A.** 53.8

**Q.** Which “cell viability of combination” value does the source give for `C1=C\COCc2cc(ccc2OCCN2CCCC2)Nc2nccc(n2)-c2cccc(c2)COC/1` [Pacritinib] + CC(C)C[C@H](NC(=O)[C@H](CCc1ccccc1)NC(=O)CN1CCOCC1)C(=O)N[C@@H](Cc1ccccc1)C(=O)N[C@@H](CC(C)C)C(=O)[C@@]1(C)CO1 [Carfilzomib] here?
**A.** 58.2

**Q.** `Clc1ccc(C(Cn2ccnc2)OCc2ccsc2Cl)c(Cl)c1` (configuration not stated) [Tioconazole] + CC(C)C[C@H](NC(=O)[C@H](CCc1ccccc1)NC(=O)CN1CCOCC1)C(=O)N[C@@H](Cc1ccccc1)C(=O)N[C@@H](CC(C)C)C(=O)[C@@]1(C)CO1 [Carfilzomib] was tested. Which “cell viability of combination” value did it give?
**A.** 88.4

System: UCD52 (cells of a triple-negative basal-like breast cancer xenograft)
Assay: as above
Conditions: 1 µM; 72 h; partner dose: 10 nM
Procedure: as §1

**Q.** `CNCCC(Oc1ccc(C(F)(F)F)cc1)c1ccccc1.Cl` (configuration not stated) [Fluoxetine HCl] + CC(C)C[C@H](NC(=O)[C@H](CCc1ccccc1)NC(=O)CN1CCOCC1)C(=O)N[C@@H](Cc1ccccc1)C(=O)N[C@@H](CC(C)C)C(=O)[C@@]1(C)CO1 [Carfilzomib] was tested. Which “cell viability of combination” value did it give?
**A.** 52.6

**Q.** Which “cell viability of combination” value does the source give for `Cc1ccc(-n2[nH]c(C)c(NN=C3C=CC=C(c4cccc(C(=O)O)c4)C3=O)c2=O)cc1C` [Eltrombopag] + CC(C)C[C@H](NC(=O)[C@H](CCc1ccccc1)NC(=O)CN1CCOCC1)C(=O)N[C@@H](Cc1ccccc1)C(=O)N[C@@H](CC(C)C)C(=O)[C@@]1(C)CO1 [Carfilzomib] here?
**A.** 58.8

**Q.** With `CC(NCCCc1cccc(C(F)(F)F)c1)c1cccc2ccccc12.Cl` (configuration not stated) [Cinacalcet HCl] + CC(C)C[C@H](NC(=O)[C@H](CCc1ccccc1)NC(=O)CN1CCOCC1)C(=O)N[C@@H](Cc1ccccc1)C(=O)N[C@@H](CC(C)C)C(=O)[C@@]1(C)CO1 [Carfilzomib] as the molecule, how does the “cell viability of combination” value read?
**A.** 59.9

**Q.** `CC(C)COc1ccc(CNC(=O)N(Cc2ccc(F)cc2)C2CCN(C)CC2)cc1` [Pimavanserin] + CC(C)C[C@H](NC(=O)[C@H](CCc1ccccc1)NC(=O)CN1CCOCC1)C(=O)N[C@@H](Cc1ccccc1)C(=O)N[C@@H](CC(C)C)C(=O)[C@@]1(C)CO1 [Carfilzomib] was tested. Which “cell viability of combination” value did it give?
**A.** 62.4

**Q.** How did the “cell viability of combination” value turn out when `COC1=C(OC)C(=O)C(CCCCCCCCCCO)=C(C)C1=O` [Idebenone] + CC(C)C[C@H](NC(=O)[C@H](CCc1ccccc1)NC(=O)CN1CCOCC1)C(=O)N[C@@H](Cc1ccccc1)C(=O)N[C@@H](CC(C)C)C(=O)[C@@]1(C)CO1 [Carfilzomib] was run?
**A.** 62

**Q.** `CC(C)(C)NC(=O)C1CC2CCCCC2CN1CC(O)C(Cc1ccccc1)NC(=O)C(CC(N)=O)NC(=O)c1ccc2ccccc2n1.CS(=O)(=O)O` (configuration not stated) [Saquinavir mesylate] + CC(C)C[C@H](NC(=O)[C@H](CCc1ccccc1)NC(=O)CN1CCOCC1)C(=O)N[C@@H](Cc1ccccc1)C(=O)N[C@@H](CC(C)C)C(=O)[C@@]1(C)CO1 [Carfilzomib] was tested. Which “cell viability of combination” value did it give?
**A.** 60.2

**Q.** How did the “cell viability of combination” value turn out when `O=C(c1ccc(F)c(F)c1Nc1ccc(I)cc1F)N1CC(O)(C2CCCCN2)C1` (configuration not stated) [Cobimetinib] + CC(C)C[C@H](NC(=O)[C@H](CCc1ccccc1)NC(=O)CN1CCOCC1)C(=O)N[C@@H](Cc1ccccc1)C(=O)N[C@@H](CC(C)C)C(=O)[C@@]1(C)CO1 [Carfilzomib] was run?
**A.** 44.7
